MEX-5 binding = C. elegans MEX-5 TCR-2 RNA binding activity. Q9XUB2. MEX-5/FITC-TCR2 RNA binding, fluorescence polarization; active compounds read low. activity score (negative = inhibition of binding), % at 10 µM. 0.38% of 300,000 active. AID 1832;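 active = inhibition past about -25% in most replicates, and total fluorescence under double the plate's negative control median, limit read from the data; inconclusive = replicates evenly split on the limit, or fluorescence at least double controls; inactive = too little inhibition in most replicates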;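 note: 0% = DMSO and -100% = 5 µM competing unlabeled TCR2 RNA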
IDE cell activ = boosts human insulin-degrading enzyme activity in HEK cells; P14735; AID 493087; FAbeta-B cleavage, fluorescence polarization; 0% vehicle, 100% cell-free pure enzyme wells; activation, % at 5.96 µM; 0.073% of 340,000 active;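 active = activation above the mean of all tested compounds plus 3 SD, set per screening campaign, cut at about 17% in these data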
MCL1-BIM inh = MCL1-BIM-BH3 interaction inhibition (human). AID 2057. GST-MCL1 / FITC-Bim-BH3 fluorescence polarization. Q07820. 0.68% of 320,000 active. inhibition, % at 10.9 µM;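 active = inhibition above the mean inhibition of all tested compounds plus 3 SD, set per campaign, cut at about 40% in these data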;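 note: 0% = DMSO wells and 100% = unlabeled Bim-BH3 peptide control; higher means more loss of mP so more displacement of Bim peptide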
BCLXL inh = Bcl-xL (human) inhibition | GST-Bcl-xL / FITC-Bim BH3 peptide fluorescence polarization | AID 2129 | 0.7% of 320,000 active | inhibition, % at 10.9 µM | Q07817;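 active = inhibition above the mean of all tested compounds plus 3 SD, cutoff set per campaign, cut at about 30% in these data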;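 note: 0% = DMSO wells and 100% = unlabeled Bim-BH3 peptide competitor; inhibitors lower millipolarization by displacing the labeled peptide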
Target sequence (Q07817 whole entry, looked up): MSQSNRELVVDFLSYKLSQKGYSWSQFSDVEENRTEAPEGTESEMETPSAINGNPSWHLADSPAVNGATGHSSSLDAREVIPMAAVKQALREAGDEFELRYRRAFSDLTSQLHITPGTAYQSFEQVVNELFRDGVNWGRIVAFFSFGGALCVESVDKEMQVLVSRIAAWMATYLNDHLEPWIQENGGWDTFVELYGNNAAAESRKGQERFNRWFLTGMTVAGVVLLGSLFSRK
GLD-1 TGE inh = GLD-1-TGE RNA interaction inhibition (C. elegans); purified GLD-1 + fluorescein TGE RNA, fluorescence polarization; inhibition, % at 5.96 µM; 0.44% of 320,000 active;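 active = percent inhibition above a per-plate cutoff, the plate mean of test compounds plus 3 SD, cut at about 30% in these data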;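 note: 0% = DMSO wells with GLD-1 and probe and 100% = wells lacking GLD-1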
Target sequence (Q17339 whole entry, looked up): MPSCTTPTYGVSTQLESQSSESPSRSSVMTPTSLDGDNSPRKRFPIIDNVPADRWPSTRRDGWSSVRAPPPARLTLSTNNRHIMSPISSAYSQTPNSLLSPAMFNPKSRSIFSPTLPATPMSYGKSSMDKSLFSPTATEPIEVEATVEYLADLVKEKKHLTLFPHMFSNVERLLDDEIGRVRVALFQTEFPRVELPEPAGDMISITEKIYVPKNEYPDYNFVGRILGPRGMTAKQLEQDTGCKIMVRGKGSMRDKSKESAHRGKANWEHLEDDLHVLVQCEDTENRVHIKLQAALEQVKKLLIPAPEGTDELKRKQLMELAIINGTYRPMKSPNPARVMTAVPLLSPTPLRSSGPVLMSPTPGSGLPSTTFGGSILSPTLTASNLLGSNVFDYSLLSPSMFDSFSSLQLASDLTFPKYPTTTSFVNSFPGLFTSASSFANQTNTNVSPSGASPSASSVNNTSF
IDE cell inh = cellular human IDE inhibition. inhibition, % at 5.59 µM. P14735. 0.41% of 320,000 active. AID 434962. HEK cells, FAbetaB cleavage, fluorescence polarization;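 active = percent inhibition above the average of all tested compounds plus 3 SD, set per screening campaign, cut at about 16% in these data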;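 note: IDE supplied by intact live HEK cells; FP after avidin binding of uncleaved biotin substrate so inhibition keeps polarization high; 0% = DMSO wells and 100% = 60 µM reference IDE inhibitor Ii1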
Bcl-xL conf = counter-screen for MCL1 inhibitors: confirmation of human Bcl-xL inhibitors; shares compounds with MCL1-BIM inh; GST-Bcl-xL / FITC-Bim BH3 peptide FP binding; inhibition, % at 10.9 µM; 54% of 1,700 active; AID 2166;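 active = inhibition above a cutoff equal to the mean inhibition of all tested compounds plus 3 SD, cut at about 30% in these data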;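 note: 0% = DMSO wells and 100% = unlabeled Bim BH3 control peptide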
MCL1 BIM confirm = confirmation of human MCL1 and BIM-BH3 interaction inhibitors. shares compounds with MCL1-BIM inh. GST-MCL1 / FITC-Bim-BH3 fluorescence polarization. inhibition, % at 10.9 µM. 61% of 1,700 active;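 active = inhibition above the average of all tested compounds plus 3 SD, cut at about 40% in these data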;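 note: 0% = DMSO wells and 100% = unlabeled Bim-BH3 control peptide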
* = called active by the depositor; ? = inconclusive; / = not tested or not shown; + = active, no number. The list is not random: actives were taken first. Their share in the collection is about 1.5%.

SMILES	MEX-5 binding	IDE cell activ	MCL1-BIM inh	BCLXL inh	GLD-1 TGE inh	IDE cell inh	Bcl-xL conf	MCL1 BIM confirm
CC1=N/C(=C/c2ccco2)C(=O)O1	?	1.0	/	/	/	/	/	/
COc1ccc(OC)c(/C=C/c2nc3ccccc3[nH]c2=O)c1	-16.6	-9.5	83.2*	77.8*	74.9*	6.9	97.5*	99.1*
CC(C)CN(C(=O)COC(=O)c1cncc(Br)c1)c1c(N)n(Cc2ccccc2)c(=O)[nH]c1=O	3.1	3.1	-30.4	-2.8	-3.9	9.2	/	/
Cc1ccccc1NC(=O)CSc1nnc(-c2ccco2)c(-c2ccco2)n1	-6.2	-7.2	52.4*	27.0	5.2	0.5	35.0*	86.2*
CCOC(=O)c1c(NC(=O)C2CCCCC2)sc2c1CCN(C(C)C)C2	0.2	2.2	-1.3	7.2	1.1	2.8	/	/
COc1cccc2c1C(=O)c1c(O)c3c(c(O)c1C2=O)C[C@](O)(C(C)=O)C[C@H]3O[C@@H]1C[C@@H](N)[C@@H](O)[C@@H](C)O1	?	16.7	+	+	+	2.1	+	+
Cc1ccc(-c2c(C(=O)N/N=C/c3ccoc3)nnn2-c2nonc2N)cc1	1.7	5.4	10.0	6.7	4.5	2.9	/	/
N#C/C(=C\c1cccs1)C(=O)Nc1ccccn1	-19.6	10.1	56.6*	55.3*	29.8	-2.0	49.5*	71.3*
COc1ccccc1C(=O)Nc1ccnn1C1CCN(Cc2cnc(N(C)C)s2)CC1	1.3	3.6	4.7	1.2	1.1	-2.8	/	/
CN1CCN(/N=C/c2c3ccccc3c(Cl)c3ccccc23)CC1	-0.7	0.7	127.2*	110.6*	77.1*	2.0	22.4	27.2
COC(=O)c1cc(CNC(=O)Cc2ccsc2)ccc1OC	0.7	3.9	-3.3	4.2	-3.4	2.0	/	/
CCOC(=O)CN1C(=O)NC2(CCCc3ccccc32)C1=O (stereo not given)	-0.4	3.2	5.3	4.9	-0.5	-2.2	/	/
CCOC(=O)CSc1nc(N2CCOCC2)c2c(c1C#N)CC(C)(C)N(C)C2	-1.1	-1.4	55.7*	58.8*	73.0*	9.7	8.1	12.9
CCOC(=O)c1cc2c(ccn2C)n1CC(=O)N1CCN(c2ccc(F)cc2)CC1	-0.7	3.3	-0.5	0.5	7.8	-2.6	/	/
Cc1ccc(-n2nc3c(=O)n(C(C)C(=O)NC4CC4)nc(C)c3c2C)cc1 (stereo not given)	0.3	3.0	-3.1	4.6	-3.8	1.6	/	/
O=C1NC[C@H](Cc2ccccc2)N(CC2CCN(CCCC3CCCC3)CC2)C1=O	/	0.1	/	/	/	/	/	/
C=C1c2ccccc2O[C@H](C(=O)OCC)[C@H]1OC	/	-2.1	/	/	/	/	/	/
COc1ccc(/C=N/N=C2/CC(C)(C)Cc3n[nH]c(=O)cc32)cc1	-81.3*	1.3	155.2*	138.0*	120.4*	-6.0	49.5*	63.4*
O=C(c1ccco1)N1CCN(CC(O)COc2ccc3oc4ccccc4c3c2)CC1 (stereo not given)	-2.7	-10.4	2.9	-0.3	2.3	4.1	/	/
Cc1c(Cc2ccccc2)c(=O)[nH]c(=O)n1C	/	-1.1	/	/	/	/	/	/
CCOC(=O)Nc1ccc(NCc2ccc(F)cc2)nc1N	/	-12.2	191.2*	141.4*	132.3*	15.1	35.6*	30.6
CCC(Oc1ccccc1)C(=O)Nc1cc(C)on1 (stereo not given)	2.7	4.6	5.8	1.2	-3.0	1.8	/	/
N#CC1=C(N)C(C#N)(C#N)C(c2cccnc2)C2CN(C(=O)OCc3ccccc3)CC=C12 (stereo not given)	-6.5	-12.4	18.3	16.3	10.4	7.9	/	/
Cc1c(Br)c(O)c(Br)c2sc(=O)oc12	/	-5.0	78.6*	35.9*	2.8	-1.7	20.5	49.0*
Cn1c(=O)c(NCCO)c2c3c(cccc31)C(=O)c1ccccc1-2	/	53.7*	123.5*	114.3*	80.9*	-33.9	124.9*	128.5*
SMILES	MEX-5 binding	IDE cell activ	MCL1-BIM inh	BCLXL inh	GLD-1 TGE inh	IDE cell inh	Bcl-xL conf	MCL1 BIM confirm
CSCC(C)N1CCC(Oc2cccc(C(=O)NCc3ccccn3)c2)CC1 (stereo not given)	-29.3*	2.5	55.8*	47.9*	15.8	3.3	56.0*	69.9*
Cn1c(=O)c(/C=C/c2ccc(F)cc2)nc2ccccc21	/	3.7	/	/	/	/	/	/
O=C(O)CN1C(=O)/C(=C\c2cc(Br)ccc2OCc2ccc([N+](=O)[O-])cc2)SC1=S	-1.7	-3.3	72.3*	27.6	-0.9	-3.1	37.2*	61.3*
O=C(O)C1Nc2c(Cl)cc(Cl)cc2C2C=CCC12 (stereo not given)	-73.1*	8.6	105.1*	84.8*	2.1	-1.7	51.9*	90.7*
Cc1ccc(Nc2nnc(SCc3nc4ccccc4c(=O)[nH]3)s2)cc1	-1.1	7.1	-3.2	-9.4	6.2	5.0	/	/
O=C(C1=NN[C@@H]2C(=O)N(c3cccc(F)c3)C(=O)[C@H]12)c1ccc2ccccc2n1	1.6	1.0	-1.4	1.9	-1.4	9.2	/	/
Cc1ccccc1NC(=O)CSc1nnc2ccc(-c3ccncc3)nn12	-2.4	0.3	-5.0	-2.7	2.4	-2.1	/	/
O=C(O)c1ccc2c(c1)C(=O)/C(=C\c1ccco1)C2=O	?	-0.5	63.9*	40.7*	27.0	1.6	25.1	26.4
O=C(O)c1cccc(N2C(=O)c3cc([N+](=O)[O-])cc4cc([N+](=O)[O-])cc(c34)C2=O)c1	-9.6	2.4	46.9*	14.9	1.8	0.1	21.4	45.3*
COc1ccccc1CNC(=O)CN1C(=O)c2cccc(N)c2C1=O	-0.4	-1.7	107.0*	93.2*	103.2*	4.3	43.4*	54.3*
Cc1ccc(Sc2cc(C(=O)NCCCN(C)C)c3ccccc3n2)cc1	1.0	4.0	86.1*	78.0*	68.6*	4.1	6.4	2.1
CC(=O)Nc1ccc(NS(=O)(=O)c2ccc3c(c2)oc(=O)n3C)cc1	-0.4	0.8	-1.0	3.0	4.8	3.4	/	/
O=c1ccc2cc3c4c(c2o1)CCCN4CCC3	?	2.8	105.1*	97.0*	88.9*	4.3	154.9*	182.4*
